Reference: PubChem BioAssay (NCATS)
Where “and” joins values, the source holds several entries; their conditions need not be identical. Equal values may be shown once. Results filed as inconclusive are left out. Entries that show only a call come without a potency. Calls of active or inactive are those of the source. Unless noted, calls come from the whole dose curve; as a rule, active = well fitted curve in the direction sought with a large enough effect; inconclusive = small, poorly fitted or top-dose-only effect, or another doubt; inactive = no such curve, though single readings can be large; an effect the other way counts as inactive or inconclusive.

Experiments:
[1] = Cell Viability - LYMP1-003 - Assay at 40 hr (AID 964); note: nearly all actives have a fitted effect of over 60% in size
Outline: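 This qHTS cytotoxicity screen treats human lymphoblastoid cells (LYMP1-003) with compounds for 40 hr and quantifies cellular ATP via luciferase luminescence.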

[2] = Cell Viability - LYMP2-005 (AID 967); note: potency is the fitted concentration of half-maximal effect
Outline: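 Human lymphoblastoid LYMP2-005 cells, 2,500 per well in complete medium, rested 5 h at 37C then compound-treated 24 h at 37C. Intracellular ATP read by CellTiter-Glo luminescence after 30 min at room temperature; AC50 from Hill-equation fits of concentration-response data.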

[3] = Cell Viability - LYMP2-011 (AID 969); note: nearly all actives have a fitted effect of over 60% in size
Outline: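 Acute toxicity is scored as a concentration-dependent drop in intracellular ATP of a human lymphoblastoid line after 24 hr treatment. Values are AC50s modeled with the Hill equation.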

[4] = Cell Viability - LYMP2-013 (AID 970); note: nearly all actives have a fitted effect of over 55% in size
Outline: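 Acute toxicity was measured in human lymphoblastoid cells (2500/well) exposed to compound titrations for 24 hr, with ATP luminescence (CellTiter-Glo) as read-out and AC50 fitted by Hill equation.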

[5] = Cell Viability - LYMP2-017 (AID 972); note: nearly all actives have a fitted effect of over 55% in size; note: potency is the fitted concentration of half-maximal effect
Outline: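 Steps: plate 2500 lymphoblastoid cells per well; incubate 5 hr at 37 C; add compound across a concentration series and incubate 24 hr at 37 C; add CellTiter-Glo and read luminescence after 30 min at room temperature; fit Hill curves for AC50.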

[6] = Cell Viability - LYMP2-019 (AID 973); note: nearly all actives have a fitted effect of over 55% in size
Outline: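 Cells plated at 2500/well and allowed 5 hr at 37 C before compound addition. After 24 hr incubation, CellTiter-Glo reagent was added, plates sat 30 min at room temperature, and luminescence was recorded.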

[7] = Cell Viability - LYMP2-021 (AID 974);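 note: compound exposure lasts 24 hours at 37 °C; nearly all actives have a fitted effect of over 55% in size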; note: potency is the fitted concentration of half-maximal effect
Outline: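 Concentration-response cytotoxicity in a human lymphoblastoid line: 24 hr treatment at 37 C in complete culture medium, tetraoctylammonium bromide as positive control, luminescent ATP quantitation as viability measure.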

[8] = Cell Viability - LYMP2-023 (AID 975)
Outline: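 Concentration-dependent drop in intracellular ATP measures acute cytotoxicity in a human lymphoblastoid line treated for 24 hours in complete culture medium. AC50 values are taken from Hill-equation fits of qHTS data.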

[9] = Cell Viability - LYMP2-002 (AID 977)
Outline: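 Luminescent ATP readout (CellTiter-Glo, 30 min room temperature) after 24 h compound exposure at 37 C of a human lymphoblastoid line, 2500 cells/well. AC50 values derived by standard Hill fitting of qHTS concentration-response data.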

[10] = Cell Viability - LYMP2-016 (AID 984); note: nearly all actives have a fitted effect of over 55% in size
Outline: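 Human lymphoblastoid LYMP2-016 cells, 2500 per well, treated with compounds for 24 h at 37 C. Viability read as intracellular ATP by CellTiter-Glo luminescence after 30 min at room temperature; AC50 from Hill fits of concentration-response.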

[11] = Cell Viability - LYMP2-018 (AID 985);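 note: compound exposure lasted 24 hr at 37 °C; nearly all actives have a fitted effect of over 50% in size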
Outline: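 Acute cytotoxicity is scored as a concentration-dependent drop in intracellular ATP after 24 hr exposure of the lymphoblastoid line in complete culture medium, measured by luciferase luminescence. Potency is expressed as AC50 from Hill modelling.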

[12] = Cell Viability - LYMP2-020 (AID 986); note: nearly all actives have a fitted effect of over 55% in size
Outline: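 Acute cytotoxicity in a human lymphoblastoid line is scored as a concentration-dependent fall in cellular ATP after 24 hr at 37 C in complete medium. The positive control is tetraoctylammonium bromide, and potency is given as Hill-fit AC50.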

[13] = Cell Viability - LYMP2-022 (AID 987); note: nearly all actives have a fitted effect of over 55% in size; note: potency is the fitted concentration of half-maximal effect
Outline: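 Acute toxicity in a human lymphoblastoid line is scored as decreased intracellular ATP after 24 hr compound treatment at 37 C. ATP is measured by CellTiter-Glo luminescence; curves are fitted with the Hill equation to give AC50.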

[14] = qHTS assay for small molecule antagonists of retinoid X receptor alpha signaling (AID 588546; active = well fitted inhibition curve with a large enough effect in the signal ratio, with a control signal flat, not every such curve was filed as active; the % refers to the signal ratio;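 note: cells stimulated with 9-cis-retinoic acid as agonist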); details: HEK293T RXRa-UAS-bla, beta-lactamase ratio, antagonist mode; measured here: W530 green channel, cytotoxicity proxy
Outline: (§1)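 Beta-lactamase reporter inhibition, read as CCF4 fluorescence ratio (ex 405, em 460/530 nm) after 2 h at RT. HEK293T UAS-bla cells, 2500/well, were stimulated with 9-cis-RA at 500 or 100 nM final alongside test compound for 18 h at 37 C.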

[15] = molecular target: Retinoic acid receptor RXR-alpha (Homo sapiens) (UniProt P19793); assay: as above; details: HEK293T RXRa-UAS-bla, beta-lactamase ratio, antagonist mode
Outline: as §1

[16] = molecular target: Thyroid hormone receptor beta (Homo sapiens) (UniProt P10828); assay: qHTS assay for small molecule antagonists of thyroid hormone receptor beta signaling (AID 588547; active = well fitted inhibition curve with a large enough effect in the signal ratio, with a control signal flat, not every such curve was filed as active; the % refers to the signal ratio;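 note: cells stimulated with 0.4 nM T3 agonist during compound exposure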); details: TR-UAS-bla HEK293, beta-lactamase ratio, antagonist mode, 18 h
Outline: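 TR-UAS-bla GripTite HEK293 cells in 2% charcoal/dextran FBS medium were preincubated 4 h at 37 C, given compound (0.59 nM to 92 uM) plus 0.4 nM T3 (final) for 18 h, then CCF4 for 2 h at RT; Hill fit gave IC50.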

[17] = qHTS assay for small molecule disruptors of the mitochondrial membrane potential - 1 hr assay (AID 651754; calls by dose curve; note: nearly all actives have a fitted effect of over 35% in size)
Outline: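 Steps: seed HepG2 cells and let attach overnight; pin-transfer compound or vehicle; incubate 1 hr at 37C; add Mito-MPS dye for 30 min; read two-channel fluorescence for monomer and aggregate forms.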

[18] = qHTS assay for small molecule disruptors of the mitochondrial membrane potential - 5 hr assay (AID 651755; calls by dose curve; note: nearly all actives have a fitted effect of over 40% in size)
Outline: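 HepG2 cells, attached overnight at 37C, were exposed to compound or DMSO for 5 hr at 37C, 5% CO2. Mito-MPS dye was then added for 30 min, and fluorescence read at 490/535 nm (monomers) and 540/590 nm (aggregates).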

[19] = qHTS assay for environmental chemicals that activate the Aryl hydrocarbon Receptor (AhR) signaling pathway (AID 651777); details: 1A2-DRE human hepatoma cells, luciferase, 24 h; activation: stronger effect = higher value; note: nearly all actives have a fitted effect of over 15% in size
Outline: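 Measured luciferase activity, read 30 min after One-Glo addition at room temperature, from human hepatoma cells bearing a dioxin response element–CYP1A2 promoter reporter and exposed to compound for 24 hr at 37 C.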

[20] = Cell Viability - NIH 3T3 (AID 541); details: NIH 3T3 cell viability, qHTS; activity change, negative = cytotoxicity: at 92.2 µM (top of the series);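 note: cells exposed to compound for 40 hours; nearly all actives have a fitted effect of over 25% in size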
Outline: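 AC50 values reflect concentration-dependent loss of intracellular ATP in NIH 3T3 cells after 40 hr treatment in complete culture medium, quantified by luciferase-based luminescence.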

Retinoic acid receptor RXR-alpha (Homo sapiens), sequence (P19793 whole entry, looked up): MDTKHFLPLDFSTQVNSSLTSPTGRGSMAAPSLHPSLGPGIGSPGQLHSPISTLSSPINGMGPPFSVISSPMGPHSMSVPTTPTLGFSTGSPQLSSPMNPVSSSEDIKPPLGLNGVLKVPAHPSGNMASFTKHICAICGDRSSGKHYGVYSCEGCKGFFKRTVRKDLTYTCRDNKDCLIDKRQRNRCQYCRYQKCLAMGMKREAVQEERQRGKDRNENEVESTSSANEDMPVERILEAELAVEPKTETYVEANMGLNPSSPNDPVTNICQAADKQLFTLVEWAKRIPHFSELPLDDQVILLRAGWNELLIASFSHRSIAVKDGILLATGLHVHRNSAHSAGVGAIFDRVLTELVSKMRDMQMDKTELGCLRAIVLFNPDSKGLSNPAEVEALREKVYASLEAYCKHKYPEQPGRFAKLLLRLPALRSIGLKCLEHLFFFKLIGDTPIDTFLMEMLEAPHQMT
Thyroid hormone receptor beta (Homo sapiens), sequence (P10828 whole entry, looked up): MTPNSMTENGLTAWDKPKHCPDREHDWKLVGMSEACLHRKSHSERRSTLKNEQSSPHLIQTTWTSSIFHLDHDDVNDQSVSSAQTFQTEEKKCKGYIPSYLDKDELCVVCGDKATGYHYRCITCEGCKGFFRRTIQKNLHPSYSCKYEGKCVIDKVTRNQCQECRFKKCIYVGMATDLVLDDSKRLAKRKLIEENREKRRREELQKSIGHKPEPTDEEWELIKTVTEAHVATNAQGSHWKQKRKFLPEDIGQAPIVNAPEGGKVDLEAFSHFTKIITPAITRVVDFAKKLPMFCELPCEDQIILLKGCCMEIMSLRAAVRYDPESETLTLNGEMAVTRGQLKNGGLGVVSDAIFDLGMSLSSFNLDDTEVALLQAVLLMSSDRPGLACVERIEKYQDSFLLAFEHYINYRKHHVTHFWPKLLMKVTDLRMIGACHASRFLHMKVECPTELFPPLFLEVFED

Row | SMILES | Potency [1] | Potency [2] | Potency [3] | Potency [4] | Potency [5] | Potency [6] | Potency [7] | Potency [8] | Potency [9] | Potency [10] | Potency [11] | Potency [12] | Potency [13] | max response [14] | max response [15] | activity change % (negative = inhibition) [16] | Potency [17] | Potency [18] | activation [19] | activity change, negative = cytotoxicity [20]
1 | COC1=CC(=O)O[C@@H](/C=C/c2ccc3c(c2)OCO3)C1 | inactive | inactive | inactive | inactive | inactive | inactive | inactive | inactive | inactive | inactive | inactive | inactive | inactive | 10.1% | -29.4% (inactive) | 4.69% (inactive) | inactive | inactive | 3.16% (inactive) | –
2 | C[C@]12CC[C@H]3[C@@H](CCC4=CC(=O)CC[C@@]43C)[C@@H]1CC[C@@H]2O | inactive | inactive | inactive | inactive | inactive | inactive | inactive | inactive | inactive | inactive | inactive | inactive | inactive | – | – | 14.5% (inactive) | inactive | inactive | -1.35% (inactive) | -90.5% (active)
3 | c1ccc(-c2ccccc2)cc1 | inactive | inactive | inactive | inactive | inactive | inactive | inactive | inactive | inactive | inactive | inactive | inactive | inactive | -7.26% and -12.6% | -4.53% (inactive) and 7.05% (inactive) | -3.07% (inactive) and -0.354% (inactive) | inactive | inactive | -0.623% (inactive) and 2.83% (inactive) | -5.05% (inactive)
4 | c1ccc(OP(Oc2ccccc2)Oc2ccccc2)cc1 | inactive | inactive | inactive | inactive | inactive | inactive | inactive | inactive | inactive | inactive | inactive | inactive | inactive | -3.76% and -10.6% | 4.67% (inactive) and -4.17% (inactive) | 5.76% (inactive) | inactive | inactive | 0.234% (inactive) and -1.88% (inactive) | 7% (inactive)
5 | CCCCOCCOP(=O)(OCCOCCCC)OCCOCCCC | inactive | inactive | inactive | inactive | inactive | inactive | inactive | inactive | inactive | inactive | inactive | inactive | inactive | 2.76% and -5.2% | -9.74% (inactive) and -1.56% (inactive) | -2.2% (inactive) and -9.56% (inactive) | inactive | inactive | – | -4.02% (inactive)
6 | Brc1ccc(Oc2cc(Br)c(Br)cc2Br)c(Br)c1 | inactive | inactive | inactive | inactive | inactive | inactive | inactive | inactive | inactive | inactive | inactive | inactive | inactive | 10.6% and 6.53% | -5.38% (inactive) and -23.6% (inactive) | 8.45% (inactive) and -8.42% (inactive) | – | – | 5.38% (inactive) and 0.601% (inactive) and 5.34% (inactive) | -13.1% (inactive) and -22.5% (inactive)
7 | COc1ccc(N)cc1 | inactive | inactive | inactive | inactive | inactive | inactive | inactive | inactive | inactive | inactive | inactive | inactive | inactive | 0.204% and 7.89% | -1.34% (inactive) and 19.9% (inactive) | 8.16% (inactive) and -11.7% (inactive) | inactive | inactive | 1.03% (inactive) and 6.89% (inactive) | -5.61% (inactive)
8 | CC(=O)[O-].CC(=O)[O-].O.O.O.[Pb+2] | inactive | inactive | inactive | inactive | inactive | inactive | inactive | inactive | inactive | inactive | inactive | inactive | inactive | -8.42% and -6.15% | 27.2% (inactive) and 0.247% (inactive) | -0.227% (inactive) | inactive | inactive | 1.24% (inactive) and 0.452% (inactive) | 11.5% (inactive) and -1.35% (inactive)
9 | CC(Cl)Cl | inactive | inactive | inactive | inactive | inactive | inactive | inactive | inactive | inactive | inactive | inactive | inactive | inactive | -2.19% | 21.2% (inactive) | -1.63% (inactive) | inactive | inactive | -0.961% (inactive) | -15.4% (inactive)
10 | CN=C=S | inactive | – | inactive | inactive | inactive | inactive | inactive | inactive | inactive | inactive | inactive | inactive | inactive | -16.3% and -0.556% | 0.0175% (inactive) and -8.56% (inactive) | -1.38% (inactive) and -7.2% (inactive) | inactive | inactive | 0.215% (inactive) and 0.204% (inactive) | 7.36% (inactive)
11 | OCC(Br)CBr (stereo unspecified) | inactive | inactive | inactive | inactive | inactive | inactive | inactive | inactive | – | inactive | inactive | inactive | inactive | -6.01% | 1.29% (inactive) | 1.09% (inactive) | inactive | inactive | -1.14% (inactive) | -14.7% (inactive)
12 | CC(C)(OO)c1ccccc1 | inactive | 39.8 µM (active) | – | – | 50.1 µM (active) | – | 50.1 µM (active) | – | inactive | inactive | – | inactive | 39.8 µM (active) | 16% and -6.37% | 2.62% (inactive) and 5.92% (inactive) | 14.1% (inactive) and -10.7% (inactive) | inactive | inactive | 0.536% (inactive) and 0.232% (inactive) | -123% (active)
13 | CC(C)(C)OO | inactive | inactive | inactive | inactive | inactive | inactive | inactive | inactive | inactive | inactive | inactive | inactive | inactive | -3.93% and -2.51% | 34% (inactive) and 10.1% (inactive) | 4.81% (inactive) and -2.74% (inactive) | inactive | inactive | -0.688% (inactive) and -2.1% (inactive) | -4.73% (inactive) and 1.03% (inactive)
14 | Cc1cccc(C#N)c1 | inactive | inactive | inactive | inactive | inactive | inactive | inactive | inactive | inactive | inactive | inactive | inactive | inactive | 3.52% | 20.5% (inactive) | 7.42% (inactive) | inactive | inactive | 2.06% (inactive) | -15.8% (inactive)
15 | O=C=NC1CCCCC1 | inactive | inactive | inactive | inactive | inactive | inactive | inactive | inactive | inactive | inactive | inactive | inactive | inactive | -7.8% and -5.15% | 12.3% (inactive) and -18.1% (inactive) | -8.25% (inactive) and 2.05% (inactive) | inactive | inactive | 2.61% (inactive) and 5.17% (inactive) | -1.14% (inactive) and -2.08% (inactive)
16 | C=CC(C)=O | inactive | inactive | inactive | inactive | inactive | inactive | inactive | inactive | inactive | inactive | inactive | inactive | inactive | -5.91% | 8.07% (inactive) | – | inactive | inactive | 1.86% (inactive) | -2.38% (inactive)
